# Laboratory results published in the supplement of paper PMC11624193, “Coupling cellular drug-target engagement to downstream pharmacology with CeTEAM” (Nature Communications, 2024).
# Counter-ions that a name gives are not always drawn.
# Target: PARP1 L713F-nLuc biosensor (HCT116) (UniProt P09874)
# Test: PARP1 L713F-nLuc/akaLuc ratio relative to DMSO control (biosensor stabilization) (fold change); higher = more PARP1 biosensor stabilization (target engagement / stabilizer), active = hit call of the paper
# Settings: stock concentration (mM; final µM = stock mM x 1): 2; 24 h;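 active = log2 fold change beyond 2 SD from the library mean after excluding viability outliers; inactive = within 2 SD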
# Chain of PARP1 L713F-nLuc biosensor (HCT116) (P09874 whole entry L713F, looked up): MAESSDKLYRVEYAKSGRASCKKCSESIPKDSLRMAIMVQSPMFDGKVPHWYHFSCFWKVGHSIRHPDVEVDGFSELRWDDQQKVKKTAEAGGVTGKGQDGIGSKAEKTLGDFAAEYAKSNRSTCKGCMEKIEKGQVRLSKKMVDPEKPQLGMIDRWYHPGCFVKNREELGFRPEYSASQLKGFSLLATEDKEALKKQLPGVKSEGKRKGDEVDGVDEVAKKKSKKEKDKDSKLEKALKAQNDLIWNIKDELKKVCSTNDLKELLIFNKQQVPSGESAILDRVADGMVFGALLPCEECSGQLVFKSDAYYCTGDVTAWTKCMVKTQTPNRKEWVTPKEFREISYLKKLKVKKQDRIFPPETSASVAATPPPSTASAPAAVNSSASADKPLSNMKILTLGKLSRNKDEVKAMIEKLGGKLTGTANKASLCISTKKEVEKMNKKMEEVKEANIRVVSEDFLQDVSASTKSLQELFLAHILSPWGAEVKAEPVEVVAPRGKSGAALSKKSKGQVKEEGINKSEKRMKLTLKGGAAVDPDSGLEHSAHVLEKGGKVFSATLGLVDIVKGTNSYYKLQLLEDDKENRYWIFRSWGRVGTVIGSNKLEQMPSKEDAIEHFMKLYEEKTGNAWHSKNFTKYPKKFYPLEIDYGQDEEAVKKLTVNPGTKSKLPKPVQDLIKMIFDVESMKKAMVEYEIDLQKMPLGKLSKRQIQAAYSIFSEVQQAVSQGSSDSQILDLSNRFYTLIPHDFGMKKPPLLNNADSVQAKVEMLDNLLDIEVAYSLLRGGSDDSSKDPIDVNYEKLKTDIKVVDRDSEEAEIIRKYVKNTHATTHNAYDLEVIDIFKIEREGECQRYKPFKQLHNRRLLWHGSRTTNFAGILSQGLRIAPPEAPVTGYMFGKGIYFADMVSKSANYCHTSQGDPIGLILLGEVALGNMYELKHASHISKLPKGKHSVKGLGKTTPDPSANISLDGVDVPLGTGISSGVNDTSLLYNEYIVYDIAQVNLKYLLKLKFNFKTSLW
row,SMILES,PARP1 L713F-nLuc/akaLuc ratio
1,CN(C)c1ccc(-c2nc3ncc(Cl)c(N4CCN(CC(=O)Nc5nccs5)CC4)c3[nH]2)cc1,0.845 (inactive)
2,CCC(C)n1ncn(-c2ccc(N3CCN(c4ccc(OCC5COC(Cn6cncn6)(c6ccc(Cl)cc6Cl)O5)cc4)CC3)cc2)c1=O (centres undefined) [Itraconazole],0.872 (inactive)
3,Cn1cc(-c2ccc(F)c(C(F)(F)F)c2)nc1C1CCN(c2ncnc3[nH]ncc23)CC1,0.945 (inactive)

# Same assay, conditions: stock concentration (mM; final µM = stock mM x 1): 10; 24 h
row,SMILES,PARP1 L713F-nLuc/akaLuc ratio
1,Cc1cc(C)nc(SCC(=O)Nc2ncc(Cc3cccc4ccccc34)s2)n1,0.926 (inactive)
2,c1cc(-c2cnn3cc(-c4ccc(OCCN5CCCCC5)cc4)cnc23)ccn1 [Dorsomorphin],1.11 (inactive)
3,COc1cc2ncnc(Nc3cc(Br)c(O)c(Br)c3)c2cc1OC,1.37 (inactive)
4,CNC(=O)c1ccc(N2C(=S)N(c3ccc(C#N)c(C(F)(F)F)c3)C(=O)C2(C)C)cc1F [Enzalutamide (MDV3100)],0.993 (inactive)
5,Cn1cc(C(=O)Nc2ccc([C@@H]3C[C@H]3NCC3CC3)cc2)cn1,0.949 (inactive)
6,CN1CCN(c2ccc3nc(-c4c(N)c5c(F)cccc5[nH]c4=O)[nH]c3c2)CC1 [Dovitinib (TKI258) Lactate],0.754 (inactive)
7,COc1ccc(Cn2ccc3ccc(C(=O)NO)cc32)cc1,1.04 (inactive)
8,CCc1cncnc1N1CCN(Cc2nc3ccc(C(F)(F)F)cc3[nH]2)CC1,0.681 (inactive)
9,CC(C)N(CCCNC(=O)Nc1ccc(C(C)(C)C)cc1)C[C@H]1O[C@@H](n2ccc3c(N)ncnc32)[C@H](O)[C@@H]1O,2.19 (inactive)
10,CCCCNc1ncc(C(=O)NCc2ccc(-n3ccnc3)cc2)c(NC2CCC(O)CC2)n1 (centres undefined),0.954 (inactive)
11,CN(C)CCCN(CC[C@H](N)C(=O)O)C[C@H]1O[C@@H](n2cnc3c(N)ncnc32)[C@H](O)[C@@H]1O [GSK2807 (Trifluoroacetate)],0.926 (inactive)
12,N#Cc1cccnc1N1CCN(C(=O)c2cccc(Cc3n[nH]c(=O)c4ccccc34)c2)CC1,2.72 (active)
13,CO[C@@H](C(=O)N1Cc2[nH]nc(NC(=O)c3ccc(N4CCN(C)CC4)cc3)c2C1)c1ccccc1 [Danusertib],0.752 (inactive)
14,CC1(C)C=Cc2cc(CCn3c4ccccc4c4ccccc43)cc(C=O)c2O1,1.78 (inactive)
15,Cc1ccc(Nc2nccc(N(C)c3ccc4c(C)n(C)nc4c3)n2)cc1S(N)(=O)=O [Pazopanib],1.33 (inactive)
16,CC/C(=C(\c1ccccc1)c1ccc(OCCNC)cc1)c1ccccc1 [N-Desmethyltamoxifen (hydrochloride)],0.968 (inactive)
17,Nc1nc(=S)c2[nH]cnc2[nH]1 [6-Thioguanine],1.43 (inactive)
18,COC(=O)c1ccc(N2CCN(C)CC2)c(NC(=O)c2cccc(OC)c2)c1,0.856 (inactive)

row,SMILES,PARP1 L713F-nLuc/akaLuc ratio
1,CC[C@@H]1CN(C(=O)NCC(F)(F)F)C[C@@H]1c1cnc2cnc3[nH]ccc3n12 [Upadacitinib],1.32 (inactive)
2,COc1cc2c(cc1OC)-c1c(C)c3ccc(OC)c(OC)c3c[n+]1CC2 [Dehydrocorydaline],0.741 (inactive)
3,N[C@H]1CC[C@H](N[C@@H]2C[C@H]2c2ccccc2)CC1 [Iadademstat (dihydrochloride)],1.06 (inactive)
4,NC(=O)c1cccc(N)c1 [3-Aminobenzamide],0.995 (inactive)
5,CC#CC(=O)N1CCC[C@H]1c1nc(-c2ccc(C(=O)Nc3ccccn3)cc2)c2c(N)nccn12 [Acalabrutinib (ACP-196)],1.28 (inactive)
6,C[C@]12CCCN1CC1=NNC(=O)c3cc(F)cc4[nH]c2c1c34 [Pamiparib],5.97 (active)
7,Cc1cnc(-c2ccccc2C(C)C)nc1NCc1ccc(-n2ccnn2)cc1,0.718 (inactive)
8,CC(C)NC[C@@H](C(=O)N1CCN(c2ncnc3c2[C@H](C)C[C@H]3O)CC1)c1ccc(Cl)cc1 [Ipatasertib (GDC-0068)],0.669 (inactive)
9,CCCc1cc(C)[nH]c(=O)c1CNC(=O)c1cc(-c2ccc(N3CCN(C(C)C)CC3)nc2)cc2c1cnn2C(C)C,0.862 (inactive)
10,CCNC(=O)CCC/C=C\C[C@@H]1[C@@H](/C=C/[C@@H](O)CCc2ccccc2)[C@H](O)C[C@@H]1O [Bimatoprost],0.942 (inactive)
11,CC(=O)NCC(=O)N1[C@@H]2CC[C@H]1c1ccc(Nc3ncc(C(F)(F)F)c(NC4CCC4)n3)cc12,1.27 (inactive)
12,Cn1cc(C2=C(c3c4n(c5ccccc35)CCC(CN)C4)C(=O)NC2=O)c2ccccc21 (centres undefined) [Bisindolylmaleimide X (hydrochloride)],0.725 (inactive)
13,Cc1cn(-c2cc(NC(=O)c3ccc(C)c(Nc4nccc(-c5cccnc5)n4)c3)cc(C(F)(F)F)c2)cn1 [Nilotinib (AMN-107)],0.959 (inactive)
14,COc1cc(OC)c(/C=C/S(=O)(=O)Cc2ccc(OC)c(NCC(=O)O)c2)c(OC)c1,0.583 (inactive)
15,Cc1ccc(NC(=O)c2ccc(CN3CCN(C)CC3)cc2)cc1Nc1nc(-c2cccnc2)cs1 [Masitinib (AB1010)],0.851 (inactive)
16,CC[C@]1(O)C[C@@H]2CN(CCc3c([nH]c4ccccc34)[C@@](C(=O)OC)(c3cc4c(cc3OC)N(C)[C@H]3[C@@](O)(C(=O)OC)[C@H](OC(C)=O)[C@]5(CC)C=CCN6CC[C@]43[C@@H]65)C2)C1 [Vinblastine sulfate],1.03 (inactive)
17,Cn1cc(-c2cn3nccc3c(-c3cnn([C@]4(CC#N)C[C@@H](C#N)C4)c3)n2)cn1 [Ropsacitinib],1.02 (inactive)
18,CN(C)CCCCC(=O)Nc1ccc(NC(=S)NC(=O)c2ccc(C(C)(C)C)cc2)cc1 [Tenovin-6 (Hydrochloride)],0.665 (inactive)
